TSG101-PTAP inh: blocks PTAP/TSG101 interaction to inhibit HIV-1 budding; Q99816; Fluorescence polarization, FITC-PTAP peptide / Tsg101 binding; Potency, µM (titrated, usually from 115 µM), for inactives: top-dose activity change, negative = inhibition, usual class: inhibitors; 340,000 tested, under 10 active; active means well fitted inhibition curve with a large enough effect in the main read-out, with a control signal flat, not every such curve was filed as active; inconclusive means small, poorly fitted or top-dose-only effect, or effect the other way, or a change in a side signal; inactive means no such curve, though single readings can be large or run the other way; further: % of control where 0% means no effect
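Fluorescence polarization binding of Tsg101 binding domain (10 uM final) to FITC-labeled PTAP peptide (50 nM final) in HEPES pH 7.5 buffer with NaCl, Tween 20, EDTA, TCEP. Compounds added before peptide; binding 20 min at RT.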
Rango release inh: prevents RanGTP from dissociating the Rango-importin beta complex; Biochemical FRET Rango-importin beta, RanGTP-induced dissociation; Potency, µM (top dose mostly 46.1 µM), for the others: top-dose activity change, negative = inhibition; hit rate 0.071% among 340,000; AID 540253; further: % of control where 0% means no effect; nearly all actives have a fitted effect of over 45% in size
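Quantitative HTS using a FRET biosensor: 0.1 uM Rango, 0.25 uM importin beta, 0.6 uM Ran, 2 mM GTP, 0.2 uM RCC1 final, PBS with DTT, Tween-20 and BSA. Post-read taken 45 min after Ran addition.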
TDP1 inh: blocks human tyrosyl-DNA phosphodiesterase 1; hit rate 0.28% among 350,000; Potency, µM (doses to about 130 µM), for inactives: at the top dose activity change, negative = inhibition, most hits filed as inhibitors; Q9NUW8; recombinant TDP1, AlphaScreen DNA substrate cleavage; active means well fitted curve in the direction sought with a large enough effect; inconclusive means small, poorly fitted or top-dose-only effect, or another doubt; inactive means no such curve, though single readings can be large; an effect the other way counts as inactive or inconclusive; further: on the % scale 0 is the no-effect control and ±100 the full control effect; nearly all actives have a fitted effect of over 40% in size
Target sequence (Q9NUW8 whole entry, looked up): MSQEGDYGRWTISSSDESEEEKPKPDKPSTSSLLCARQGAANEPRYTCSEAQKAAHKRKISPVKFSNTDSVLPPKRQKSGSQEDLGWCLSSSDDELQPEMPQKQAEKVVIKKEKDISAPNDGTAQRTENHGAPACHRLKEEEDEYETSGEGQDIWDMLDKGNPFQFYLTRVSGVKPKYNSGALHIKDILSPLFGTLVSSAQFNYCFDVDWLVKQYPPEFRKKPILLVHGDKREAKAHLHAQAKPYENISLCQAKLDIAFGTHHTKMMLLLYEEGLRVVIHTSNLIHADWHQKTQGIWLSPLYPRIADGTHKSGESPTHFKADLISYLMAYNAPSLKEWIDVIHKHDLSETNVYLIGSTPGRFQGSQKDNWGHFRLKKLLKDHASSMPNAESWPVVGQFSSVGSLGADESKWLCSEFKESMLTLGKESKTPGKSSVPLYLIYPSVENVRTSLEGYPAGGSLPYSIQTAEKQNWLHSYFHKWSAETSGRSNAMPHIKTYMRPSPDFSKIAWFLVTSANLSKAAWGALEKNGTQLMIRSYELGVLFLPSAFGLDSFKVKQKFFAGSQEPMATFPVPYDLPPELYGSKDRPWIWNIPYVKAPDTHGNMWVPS
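Enzyme-compound mixtures sat 15 min at room temperature, followed by a 5 min reaction with 15 nM final substrate and 10 min with AlphaScreen beads. Recombinant human Tdp1 was used at 1 nM final.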
ClpP mod: qHTS Assay for Activators of ClpP | purified B. subtilis ClpP, FRET peptide cleavage, 20 min | Potency, µM (series often up to 57.5 µM), without a hit: at the highest dose activity change, negative = active | hit rate 1.9% among 340,000; active means well fitted falling curve with a large enough effect; inconclusive means small, poorly fitted or top-dose-only effect; inactive means no such curve, though single readings can be large or run the other way; further: the source files actives as falling curves though it sought activators and does not explain the sign; nearly all actives have a fitted effect of over 65% in size
Target sequence (P80244 whole entry, looked up): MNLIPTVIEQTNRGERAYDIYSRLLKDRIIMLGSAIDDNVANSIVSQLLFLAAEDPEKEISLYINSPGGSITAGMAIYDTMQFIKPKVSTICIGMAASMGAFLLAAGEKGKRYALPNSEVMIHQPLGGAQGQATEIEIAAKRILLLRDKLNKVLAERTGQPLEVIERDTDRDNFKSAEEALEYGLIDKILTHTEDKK
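FRET quenching reversal measured ClpP activation: 10 microg/mL B. subtilis ClpP at pH 8 with the FRET-FV decapeptide, read at 430 nm after 320 nm excitation. The 20-min minus 0-min signal was scaled between DMSO/no-enzyme wells and ADEP (5.8 microM final).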
12-LOX inh: blocks human arachidonate 12S-lipoxygenase; P18054; purified 12hLO, xylenol orange hydroperoxide absorbance; Potency, µM (titrated, usually from 108 µM), inactives show at the top dose activity change, negative = inhibition, usual class: inhibitors; hit rate 1.1% among 580,000; active means well fitted curve in the direction sought with a large enough effect; inconclusive means small, poorly fitted or top-dose-only effect, or another doubt; inactive means no such curve, though single readings can be large; an effect the other way counts as inactive or inconclusive; further: on the % scale 0 is the no-effect control and ±100 the full control effect
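Hydroperoxide product was detected by ferrous iron/xylenol orange as the 573 to 405 nm absorbance ratio. Arachidonic acid at 40 uM (final) was turned over for 30 min at room temperature by 150 nM human 12hLO, pH 7.0 Hepes buffer, after 15 min compound preincubation.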
Rango-impB inh: Rango-importin beta binding inhibition; Rango CFP/YFP FRET sensor + importin beta, 45 min; AID 540263; Q14974; hit rate 0.031% among 340,000; Potency, µM (doses to about 92.2 µM), for inactives: at the highest dose inhibition of complex formation;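 further: 0% = DMSO wells and 100% = buffer wells lacking importin beta; nearly all actives have a fitted effect of over 15% in size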
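Inhibition scored from the CFP 486 nm/YFP 530 nm FRET ratio 45 min after adding 0.125 microM importin beta to 50 nM Rango biosensor preincubated 5 min with compound (room temperature, PBS with DTT, Tween-20, BSA). No-importin wells as positive control.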
Numbers without * were called inactive; i = inactive; u = inconclusive; x = no result shown; ! = not confirmed by another sample; [ ] = another dose, or the depositor's remark. Most compounds without a hit are left out; they make up all but 2.4% or so of the library. Unless noted, the call rests on the fitted dose curve. Potency means the concentration at half of the fitted maximal effect.

SMILES | TSG101-PTAP inh | Rango release inh | TDP1 inh | ClpP mod | 12-LOX inh | Rango-impB inh
CN1CCN(CC(=O)Nc2ccc(Oc3ccccc3)cc2)CC1 | -1% | -15% | 2% | -1% | -1% | 1%
CCc1ccc(OCc2nnc(-c3ccccc3Br)o2)cc1 | -1% | 9% | 50µM* | 0% | 2% | 2%
Cc1cc2c(s1)c1cnn(Cc3ccc(F)cc3)c(=O)c1n2C | x | x | 50µM* | x | x | x
CC1Sc2ccc(C(=O)NCc3ccccn3)cc2NC1=O (configuration not stated) | 5% | 0% | 2% | -1% | -23% | 2%
CCCCOc1ccc(C(=O)NC(=S)NCCCO)cc1Br | x | x | x | x | 7.9µM* | x
Cc1nn(C)c2c1c(-c1ccccc1)cc(=O)n2Cc1ccccc1F | x | x | -2% | 28µM* | -16% | x
O=C(c1ccccc1)N1C[C@@H](CO)[C@H](c2nc(-c3ccncc3)no2)C1 | x | x | x | x | -1% | x
O=C(CSc1nc(-c2ccccc2)nc2ccccc12)Nc1cccc(C(=O)O)c1 | -2% | 11% | 5% | x | -1% | -5%
O=C(Nc1ccc(/C=C/c2nc3ccccc3o2)cc1)c1ccc(F)cc1 | 6% | -15% | 1% | 3.2µM* | 5% | 4%
CCN(CC)CCn1c2ccccc2c2cnc(N)c(C#N)c21 | -1% | 4% | -5% | 14µM* | -19% | 4%
Cc1cc(-c2csc(Nc3ccc(O)cc3)n2)ccc1F | x | x | x | x | 35µM* | x
Cc1ccc(C2Cn3nnc(C(=O)N4CCC(C(=O)NCc5ccccn5)CC4)c3CO2)cc1 (configuration not stated) | x | x | x | x | 23% | x
Cc1ccccc1Nc1nn2c(=O)c3ccccc3nc2s1 | -2% | 1% | 3% | 21% | 0% | -3%
O=C(O)C(=O)/C(=C/c1ccsc1)c1ccc2ccccc2n1 | x | x | x | x | 8.9µM* | x
CC1CCN(c2oc(-c3ccc(COc4ccc(Cl)cc4)o3)nc2C#N)CC1 | x | x | 4% | 25µM* | -11% | x
COc1cccc(CN(CCC(=O)O)Cc2cccc(OC)c2)c1 | x | x | x | -6% | 18µM* | x
Cc1ccc2oc(=O)cc(CN(C)CCO)c2c1 | x | x | x | x | -36% | x
O=C(/C=C/c1cccc([N+](=O)[O-])c1)c1ccccc1 | x | x | 9% | x | x | x
CNC(=O)/C(C#N)=C/c1c(N2CC(C)OC(C)C2)nc2ccccn2c1=O (configuration not stated) | 0% | u | 3% | 28µM* | -24% | u
CCc1ccc(CNC(=O)c2cc3cn(C4CCCC4)cc3s2)cc1 | x | x | x | x | 4.5µM* | x
O=C(Nc1ccccc1-c1nc2ccccc2s1)c1cc(Cl)cc(Cl)c1 | x | x | 0% | 0% | -26% | x
CCn1c(-c2ccc(-c3ccccc3)cc2)c[nH]c1=S | -2% | -2% | 8% | u | u | -4%
CC(C)(C)c1ccc(O)c(/C=N\O)c1 | -4% | 6% | 5% | -1% | 0% | 4%
COc1ccc(-c2ccc(-c3nnn(CC(=O)N4CCOCC4)n3)cc2)cc1 | -4% | 5% | 6% | 16µM* | -21% | 2%
COc1ccc(-c2[nH]c(-c3ccc(Cl)cc3)nc2SCC(=O)NCC2CCCO2)cc1 (configuration not stated) | x | x | 8% | 25µM* | u | x
SMILES | TSG101-PTAP inh | Rango release inh | TDP1 inh | ClpP mod | 12-LOX inh | Rango-impB inh
COc1cc(CNc2ccc(N3CCOCC3)cc2)cc(Br)c1OC | -1% | 10% | 5% | -2% | u | 6%
CCc1ccc(C(=O)N2CCC3(CC2)N=C(c2ccc(C)cc2)NO3)cc1 | x | x | x | x | 10% | x
COc1cc2c(cc1NS(=O)(=O)N1CCCC1)oc1ccccc12 | -8% | -7% | 2% | 25µM* | 10% | 6%
CCCCC(=O)Nc1ccc2oc(-c3cccc(F)c3)nc2c1 | x | x | x | x | -7% | x
Cc1cc(C)c2nc(NNC(=O)c3ccc(S(=O)(=O)N4CCCC(C)C4)cc3)sc2c1 (configuration not stated) | -1% | -3% | 11% | -2% | 5.6µM* | 3%
Oc1ccc(Br)cc1C=Nc1ccc2c3c(cccc13)CC2 | 1% | -8% | 1% | 32µM* | 4% | u
Cc1cccc(C(=O)NCC(=O)N2CCN(c3ccccn3)CC2)c1 | -11% | 7% | 1% | 28µM* | 90% | 2%
CC(=O)c1sc(NC(=O)c2cc(-c3ccccc3)nn2-c2ccccc2)nc1C | 0% | -3% | 0% | x | -14% | 0%
Cc1c(C(=O)N2CCCCCC2)c(S(=O)(=O)N2CCCc3ccccc32)c(C)n1C | x | x | x | x | -5% | x
O=C(SCc1c(O)c2ccccc2oc1=O)c1ccccc1 | x | x | x | 0% | 28µM* | x
Cc1cc(C(=O)NCC(F)(F)F)c2c(C3CCCNC3)noc2n1 (configuration not stated) | x | x | x | x | 6%[6.33 µM] | x
COc1ccc(Cc2nc3ccc(C(=O)NCCn4ccnc4C)cc3o2)cc1OC | -4% | -2% | 5%[56.1 µM] | 32µM* | i | 8%
COCCN(CCOC)Cc1cccc2ccccc12 | x | x | x | x | 3% | x
O=C(CSC(=S)N1CCCC1)c1cc(Br)cc(Br)c1O | -1% | -24% | 2% | x | 14µM* | u
COc1ccc(-c2nc(CSCC(=O)NCCc3ccc(C)cc3)c(C)o2)cc1OC | x | x | -1% | 32µM* | 6% | x
Cc1cccc(-n2ncc3c(N4CCN(c5ccccc5)CC4)ncnc32)c1 | x | x | 5% | 33% | -25% | x
COc1cc(C=Nc2ccccc2C(=O)Nc2ccccc2)cc(OC)c1OC | -7% | -4% | 4% | 25µM* | -11% | 0%
CCCc1c(O)c2ccccc2[nH]c1=O | -1% | -10% | -2% | 14µM* | 0% | 4%
CC(=O)Nc1ccc(-c2nc(N3CCCC3)sc2C)cc1 | x | x | x | x | 5.6µM* | x
Cc1cccc(OCC(O)CN2CCCN(c3ccc(C(F)(F)F)cn3)CC2)c1 (configuration not stated) | x | x | x | x | 13µM* | x
Cc1oc2cc(OCCN3CCN(CCO)CC3)ccc2c(=O)c1-c1ccc(Cl)cc1 | x | x | x | x | 1% | x
COC(=O)c1sc2ccccc2c1N | -2% | -2% | 11% | 5% | 35µM* | 2%
C[C@@H]1CN(C(=O)c2cc(F)cc(C#N)c2)CC[C@@]1(O)C1CCOCC1 | x | x | x | x | 9% | x
Cc1ccc(/C(O)=C2\C(=O)C(=O)N(CCCO)C2c2ccc(F)cc2)cc1 (configuration not stated) | x | x | x | x | -14% | x
